Structures are written as SMILES. Where “and” joins values, the source holds several entries; their conditions need not be identical. Equal entries are not always repeated. Structures can show the parent of a compound that is named as a salt.

The assay deals with K562. Briefly: cell viability relative to vehicle control; higher = less cytotoxic. Conditions: 10 µM; SRSF2 genotype: SRSF2 P95H/wt. The procedure, abridged:
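After removal of identity-inconsistent compounds, the Selleck bioactive, kinase and epigenetic probe libraries were screened on CRISPR-edited mutant clones and isogenic wild-type clones of four leukaemia lines. Plates were 384-well, each well holding 2000 cells in 50 µL medium and receiving a single 10 µM acoustically dispensed dose. CellTiter-Glo luminescence was read 48 h later, after the supernatant was taken off. Genedata Screener was used to express viability as percent of the on-plate vehicle control.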
A word on the cell viability: it is a read-out of living cells in per cent, often relative to untreated cells. With `NC(=O)[C@@H](CCC(F)(F)F)N(Cc1ccc(-c2ncon2)cc1F)S(=O)(=O)c1ccc(Cl)cc1`, the cell viability is 92.5% and 98.1%.

For the molecule `COc1c/c(=C2\C=c3ccccc3=N2)[nH]/c1=C\c1[nH]c(C)cc1C` [Obatoclax mesylate (GX15-070)], the cell viability was 2.96% and 5.97%. For `O=C(O)CC(C(=O)O)n1c(O)c(C2=c3cc(Br)ccc3=NC2=O)sc1=S` (configuration not stated), the cell viability was 96.1% and 99.4%. Next, `COc1cc(NS(=O)(=O)c2ccc(N)cc2)nc(OC)n1` [Sulphadimethoxine]: 95.8% and 87.4%. For the molecule `NC(=O)[C@@H]1CCCN1C(=O)[C@H](Cc1c[nH]cn1)NC(=O)[C@@H]1CCC(=O)N1` [Protirelin], the cell viability is 99.8% and 93.1%. For the molecule `COC(=O)c1cc(OC)c(O)c(OC)c1` [Methyl syringate], the cell viability is 101% and 87.8%. Consider `N=c1ccn2c(n1)O[C@H]1[C@H](O)[C@@H](CO)O[C@H]12` [Cyclocytidine HCl], for which the cell viability was 92.8% and 103%. The value for `O=P(O)(O)C(O)(Cc1cccnc1)P(=O)(O)O` [Risedronate sodium] was 95.3% and 102%; that for `CN(C)CCOc1ccc(-c2nc(-c3ccncc3)c(-c3ccc4c(c3)CC/C4=N\O)[nH]2)cc1` was 1.3% and 2.07%. For `COC(=O)C1=C(C)NC(C)=C(C(=O)OCCN2CCN(C(c3ccccc3)c3ccccc3)CC2)C1c1cccc([N+](=O)[O-])c1` (configuration not stated) [Manidipine (Manyper)], the cell viability was 75.7% and 63.9%.

Turning to `COC1CCN(C(=O)c2cc(Cc3n[nH]c(=O)c4ccccc34)ccc2F)CC1`, the cell viability was 78.6% and 83.8%. The value for `C=C1C[C@@]23CC[C@H]4[C@@](C)(CCC[C@@]4(C)C(=O)O[C@@H]4O[C@H](CO)[C@@H](O)[C@H](O)[C@H]4O)[C@@H]2CC[C@]1(O[C@@H]1O[C@H](CO)[C@@H](O)[C@H](O)[C@H]1O[C@@H]1O[C@H](CO)[C@@H](O)[C@H](O)[C@H]1O)C3` [Stevioside] was 113% and 107%. The value for `Cc1cc(=O)oc2ccc(O)cc12` [6-Hydroxy-4-methylcoumarin] was 111% and 101%; that for `COC1C(O)C(O)C(O)C(O)C1O` (configuration not stated) [Sequoyitol] was 102% and 107%; that for `CC1(C)O[C@@H]2C[C@H]3[C@@H]4CCC5=CC(=O)C=C[C@]5(C)[C@@]4(F)[C@@H](O)C[C@]3(C)[C@]2(C(=O)CO)O1` [Triamcinolone Acetonide] was 101% and 100%.

Consider `COc1ccc(C(C)=O)c(O)c1` [Paeonol (Peonol)], for which the cell viability is 103% and 101%.

Turning to `COc1cccc(/C=N/N(C(=O)C(F)(F)F)c2ccc(C)cc2C)c1`, the cell viability was 90.5% and 95.3%. The value for `C=C1C(=O)[C@]23[C@H](O)[C@H]1CC[C@H]2[C@@]12CO[C@]3(O)[C@@H](O)[C@@H]1C(C)(C)CC[C@@H]2O` [Oridonin (Isodonol)] was 26.2% and 29.8%; that for `CN(CCOc1ccc(CC2SC(=O)NC2=O)cc1)c1ccccn1` (configuration not stated) [Rosiglitazone maleate] was 98.8% and 97.5%; that for `CC(C)C[C@@H]1NC(=O)[C@@H](C(C)C)NC(=O)[C@@H]2CCCN2C(=O)[C@@H](CC(=O)O)NC(=O)[C@@H](Cc2c[nH]c3ccccc23)NC1=O` was 101% and 105%. Next, `Cc1cc(Nc2ncc3c(n2)N(C)C(=O)N(c2cc(NC(=O)c4cccc(C(F)(F)F)c4)ccc2C)C3)n(C)n1` [Pluripotin (SC1)]: 35.1% and 35.2%; `C[C@]12C=CC(=O)C=C1CC[C@H]1[C@@H]3C[C@@H](O)[C@](O)(C(=O)CO)[C@@]3(C)C[C@H](O)[C@@]12F` [Triamcinolone (Aristocort)]: 107%. `O=C(O)CCC(=O)O` [Succinic acid]: the cell viability was 90.3% and 88.2%.

As to `CCOP(=O)(OCC)C(=Cc1cc(C(C)(C)C)c(O)c(C(C)(C)C)c1)P(=O)(OCC)OCC`, the cell viability is 77.8% and 87.5%.

As to `O=C(/C=C/C=C/c1ccc2c(c1)OCO2)N1CCCCC1` [Piperine (1-Piperoylpiperidine)], the cell viability is 105% and 94.8%. For the molecule `Cc1cc(=O)n(-c2ccccc2)n1C` [Antipyrine], the cell viability is 97.8% and 87.7%.

For `CC(=O)OC(CC(C)C1=C2CC(O)C3C4(C)CCC(=O)C(C)(C)C4CCC3(C)C2(C)CC1)C1OC1(C)C` (configuration not stated) [Alisol B Acetate], the cell viability was 81.3% and 84.2%. `CC(=O)Nc1ccccc1` [Acetanilide (Antifebrin)]: the cell viability came to 104%. Consider `CCS(=O)(=O)N1CC(CC#N)(n2cc(-c3ncnc4[nH]ccc34)cn2)C1`, for which the cell viability was 110% and 106%. The value for `O=C(O)[C@H]1O[C@@H](Oc2cc3oc(-c4ccc(O)cc4)cc(=O)c3c(O)c2O)[C@H](O)[C@@H](O)[C@@H]1O` [Scutellarin] was 103% and 99.4%; that for `Cc1cc(S(=O)(=O)O)c2c(C)ccc(C(C)C)cc1-2` [Sodium gualenate] was 103%. The value for `O=C(Nc1ccc(OC(F)(F)Cl)cc1)c1cnc(N2CC[C@@H](O)C2)c(-c2cc[nH]n2)c1` [Asciminib (ABL001)] was 12.7% and 19%.

(Values after the supplement of paper PMC10981050.)
